Assay results as given in PubChem BioAssay (NCATS).
Results filed as inconclusive are left out. Active and inactive are the calls of the source. Calls follow the shape of the dose curve; as a rule, active = well fitted inhibition curve with a large enough effect; inconclusive = small, poorly fitted or top-dose-only effect; inactive = flat fitted curve, though single readings scatter.

Tests used:
[1] = tested on: HEK293; assay: Cytotoxic Profiling of Annotated Libraries Using Quantitative High-Throughput Screening (AID 1296008); conditions: Five cell lines viability, CellTiter-Glo ATP luminescence, 48-72 h; max response: active compounds read low; also: potency is read from the fitted curve at half-maximal effect; as to max response: % is scaled to controls: 0 for no effect and ±100 for the full control effect
Procedure, shortened: (§1)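 Cytotoxicity was measured as CellTiter-Glo ATP luminescence, read after 10 min at room temperature. Compound treatment of the cells lasted 48 or 72 hr at 37 degrees Celsius in a qHTS format.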

[2] = tested on: HaCat; assay: as above; conditions: Five cell lines viability, CellTiter-Glo ATP luminescence, 48-72 h; max response: active compounds read low
Procedure, shortened: as §1

[3] = tested on: KB-3-1; assay: as above; conditions: Five cell lines viability, CellTiter-Glo ATP luminescence, 48-72 h; max response: active compounds read low
Procedure, shortened: as §1

[4] = tested on: NIH3T3; assay: as above; conditions: Five cell lines viability, CellTiter-Glo ATP luminescence, 48-72 h; max response: active compounds read low
Procedure, shortened: as §1

[5] = tested on: HACAT; assay: qHTS assay to identify novel small-molecules to repurpose for Merkel cell carcinoma treatment (AID 1296009); conditions: MCC and control cell lines, CellTiter-Glo viability, 72 h; series mostly up to 44.8 µM
Procedure, shortened: (§2)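 Cell viability measured by CellTiter-Glo following 72 hr compound treatment at 37 degree celsius, with NPC and MIPE libraries tested in 8- and 11-point concentration series.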

[6] = tested on: HEK293T; assay: as above; conditions: MCC and control cell lines, CellTiter-Glo viability, 72 h; at 44.8 µM (top of the series) unless noted
Procedure, shortened: as §2
Also: nearly all actives have a fitted effect of over 60% in size.

Oc1ccc2nc(CN3CCC(Cc4ccccc4F)CC3)[nH]c2c1
inactive: max response [1] -10.9% | outcome [2] | max response [3] -7.21% | max response [4] -12% | Potency [5]

CC(C)[N+]1(C)C2CCC1CC(OC(=O)C(CO)c1ccccc1)C2 (configuration not stated)
inactive: max response [1] -4.72% | max response [2] -18.4% | max response [3] -2.64% | max response [4] -9.66%

Cc1cccc(C)c1-n1c(=O)c2cnc(Nc3ccc(N4CCN(C)CC4)cc3)nc2n2c3ccccc3nc12
active: Potency [1] 0.517 µM | Potency [2] 2.06 µM | Potency [3] 0.731 µM | Potency [4] 1.3 µM

NC[C@@](O)(c1ccc(Cl)cc1)c1ccc(-c2cn[nH]c2)cc1
active: Potency [1] 5.8 µM | Potency [2] 8.2 µM | Potency [3] 11.6 µM | Potency [4] 5.17 µM

C=C[C@H]1[C@H](O[C@@H]2O[C@H](CO)[C@@H](O)[C@H](O)[C@H]2O)OC=C(C(=O)OC)[C@H]1CCOC(=O)c1cc(O)c(O)c(O)c1
inactive: max response [1] 0.889% | max response [2] 4.92% | outcome [3] | max response [4] -1.02%

CC1(C)C=CN2C(=O)C3=CCCN3C(=O)[C@@H]2C[C@@]12Nc1ccccc1C2=O
inactive: max response [1] -9.52% | max response [2] -4.92% | outcome [3] | max response [4] -3.89%

O=C(NCc1ccc(S(=O)(=O)c2cc(F)cc(F)c2)cc1)c1ccc2nccn2c1
active: Potency [1] 0.0052 µM | Potency [2] 0.0326 µM | Potency [3] 0.0046 µM | Potency [4] 0.0461 µM

CC(=O)OC1/C(C)=C/C(=O)C(OC(C)=O)C(C)(C)/C=C/C(C)C(=O)C2(OC(C)=O)CC(C)C(OC(=O)c3ccccc3)C12 (configuration not stated)
inactive: max response [1] -22.9% | max response [2] -9.17% | outcome [3] | max response [4] -16.3%

Cc1ccc(S(=O)(=O)n2ccc(-c3c(-c4ccc(Cl)cc4)noc3C)n2)cc1
active: Potency [1] 4.11 µM
inactive: outcome [2] | max response [3] -24.7% | max response [4] -14.9% | Potency [5]

CC12CCC(OC3OC(CO)C(O)C(OC4OC(CO)C(O)C(O)C4O)C3O)CC1=CCC1C2CCC2(C)/C(=C3/COC(=O)C3)CCC12O (configuration not stated)
inactive: max response [1] 0.267% | outcome [2] | max response [3] -7.93% | max response [4] -3.87% | Potency [5]

CC1=C2C(O)C(=O)OC(c3ccoc3)C2(C)CCC1O (configuration not stated)
inactive: max response [1] -2.84% | outcome [2] | outcome [3] | max response [4] 3.37% | Potency [5]

CCCC(=O)O[C@@H]1[C@@H]2[C@@H](OC(C)=O)[C@]3(C)C(=O)[C@H]4[C@@H](OC(C)=O)C(C)(C)C[C@H]4[C@]3(C)C(=O)[C@@]2(OC(C)=O)C[C@@H]1C
inactive: max response [1] 3.97% | outcome [2] | max response [3] 8.81% | outcome [4] | Potency [5]

COC(=O)CC(C)(O)CC(=O)OCc1ccc(O[C@@H]2O[C@H](CO)[C@@H](O)[C@H](O)[C@H]2O)cc1 (some centres not stated)
inactive: outcome [1] | max response [2] 2.19% | max response [3] 4.52% | max response [4] -2.06% | outcome [6] inactive [at 17.4 µM]

CC(=O)OC1CC2C3(C)CCC(OC(=O)CC(=O)O)C(C)(C)C3CCC2(C)C2(C)CCC(C3(C)CCC(=O)O3)C12 (configuration not stated)
inactive: outcome [1] | max response [2] 3.4% | outcome [3] | max response [4] 2.16% | outcome [6] inactive [at 17.4 µM]

COc1c2c(c(CO)c3c1C(=O)OC3)OC1(C)CCC3(O)C(C)(C)OC(=O)CCC3(C)C1C2 (configuration not stated)
inactive: outcome [1] | max response [2] -24.1% | outcome [3] | max response [4] -8.25% | outcome [6] inactive [at 17.4 µM]

C=C1C(O)CC2C(C(=O)O)=COC(O[C@@H]3O[C@H](COC(=O)/C=C/c4ccc(O)cc4)[C@@H](O)[C@H](O)[C@H]3O)C12 (some centres not stated)
inactive: outcome [1] | max response [2] -10.4% | outcome [3] | max response [4] -4.95% | outcome [6] inactive [at 17.4 µM]

C=CC1C(OC2OC(CO)C(O)C(O)C2O)OC=C(C(=O)OC)C1CC(=O)OCC1C(C)C(O)CC1C(CO)COC(=O)CC1C(C(=O)O)=COC(OC2OC(CO)C(O)C(O)C2O)/C1=C\C (configuration not stated)
inactive: max response [1] 0.0453% | outcome [2] | outcome [3] | max response [4] -19.3% | outcome [5] inactive [at 9.27 µM]

OCc1ccc(O[C@@H]2O[C@H](CO)[C@@H](O)[C@H](O)[C@H]2O)cc1
inactive: max response [1] -0.162% | outcome [2] | max response [3] -3.37% | max response [4] 2.54% | Potency [5]

C=CC(=O)N1CCN(C(=O)CNc2cc(I)c(Cl)cc2O)CC1
active: Potency [1] 13 µM | Potency [3] 20.6 µM
inactive: outcome [2] | Potency [5]
